PubChem BioAssay (EPA / NIEHS)
Calls of active or inactive are those of the source. How the source made its calls: active means hit-call score of the fitted dose curve at least 0.9, where 1 is the maximum; inactive means score below 0.9.

read-out: Monocyte Chemoattractant Protein-1 (MCP1), CCL2 (gene 6347); experiment: BSK_3C_MCP1: BioMAP Diversity Plus: 3C Assay for Monocyte Chemoattractant Protein-1 (MCP1) Biomarker Activity (AID 2283017); details: primary human endothelial cells (HUVEC); actives raise or lower the signal
Procedure, shortened: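 HUVEC, 3C system; 24 h chemical exposure; MCP-1 by ELISA; bidirectional curve fit vs DMSO baseline.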

SMILES	AC50	outcome
CC(C)(COC(=O)c1ccccc1)COC(=O)c1ccccc1	34.4 µM (active)	–
c1ccc2sc(SN(C3CCCCC3)C3CCCCC3)nc2c1	10.1 µM (active)	–
C[C@H]1C[C@@H]2[C@H]([C@@H](O)C[C@@]3(C)[C@H]2CC[C@]3(O)C(=O)CO)[C@@]2(C)C=CC(=O)C=C12	–	inactive
CN(CCOc1ccc(CC2SC(=O)NC2=O)cc1)c1ccccn1 (stereo unspecified)	0.113 µM (active)	–
O=C(O)c1cn(-c2ccc(F)cc2)c2cc(N3CCNCC3)c(F)cc2c1=O	–	inactive
Cc1ccc(O)c(C(C)(C)C)c1	27.6 µM (active)	–
c1ccc2c(c1)c1cccc3ccc4cccc2c4c31	–	inactive
CC(=O)/C=C/C1=C(C)CCCC1(C)C	–	inactive
Cc1cc(C2(c3cc(C)c(O)cc3C)OS(=O)(=O)c3ccccc32)c(C)cc1O	–	inactive
O=C(O)c1ccc([N+](=O)[O-])cc1	–	inactive
CC(C)c1ccc(C(C)C)cc1	36.8 µM (active)	–
CCCCCCCCCCCCCCCCCC(=O)OCC(CC)CCCC (stereo unspecified)	–	inactive
OC1OC[C@@H](O)[C@H](O)[C@H]1O (stereo partly specified)	–	inactive
CNC[C@H](O)c1cccc(O)c1	–	inactive
C#C[C@]1(O)CC[C@H]2[C@@H]3CCC4=Cc5oncc5C[C@]4(C)[C@H]3CC[C@@]21C	–	inactive
CC1CCC(C(C)CS)CC1S (stereo unspecified)	20 µM (active)	–
